{"source": "PubChem BioAssay (NCI)", "note": "Values joined by “and” are separate entries in the source; they are usually repeats but may differ in a detail not shown here. Equal entries are not always repeated. About 83,000 compounds went through this panel and 20% of them were active in at least one assay; those are over-represented in the sample as a whole.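 Assay: single dose, 48 h. Readout: percent growth (0 = no net growth; negative = cell death). Active: <10.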 Values without a mark were called inactive. Active and inactive are the calls of the source.", "data": [{"system": "HL-60(TB) leukemia", "assay": "NCI-60 one-dose screen, 48 h (100 = growth as untreated, 0 = no growth, -100 = all killed)", "conditions": "10 µM unless noted", "values": [{"smiles": "Cn1cc(C(=O)c2nc(-c3c[nH]c4ccccc34)no2)c2ccccc21", "growth": "58.5%"}, {"smiles": "COc1cc(C2=NN(C=O)C(c3cccc(Nc4ccnc5cc(C(F)(F)F)ccc45)c3)C2)cc(OC)c1OC", "note": "(stereo not drawn)", "growth": "8.02% (active)"}, {"smiles": "CN1CCN(C(=O)[C@]2(C)CC[C@]3(C)CC[C@]4(C)C(=CC(=O)[C@@H]5[C@@]6(C)CCC(=O)NC(C)(C)[C@@H]6CC[C@]54C)[C@@H]3C2)CC1", "growth": "95.7%"}, {"smiles": "O=C(/C=C/c1ccc(Cl)cc1)c1ccc(Br)cc1", "growth": "81.4%"}, {"smiles": "C/C(=C\\c1ccccc1)c1ccccn1", "growth": "70.9%"}, {"smiles": "COc1cc2ncnc(-n3ncc4cc(NC(=O)Nc5ccc(Cl)c(Cl)c5)ccc43)c2cc1OC", "growth": "15.3%"}, {"smiles": "O=C1NCCC12CCN(c1c(Cl)cncc1-c1ccc(O)cc1)CC2", "growth": "102%"}, {"smiles": "COc1cc(-c2nc(-c3ccccc3)c(-c3ccccc3)[nH]2)cc(OC)c1O", "growth": "-8.92% (active)"}, {"smiles": "O=c1cc(-c2cccnc2)oc2c1ccc1ccccc12", "growth": "83.4%"}, {"smiles": "O=c1[nH]nnc2cc(Cl)ccc12", "growth": "108% and 100%"}, {"smiles": "COC(=O)[C@H](Cc1cnc[nH]1)NC(=O)[C@@H](NC(=O)Nc1cc(C(F)(F)F)cc(C(F)(F)F)c1)C(C)C", "growth": "-62.5% [100 µM] (active)"}, {"smiles": "CN1CCN(CCCOc2ccc3nc(Nc4ccc(C(F)(F)F)c(Cl)c4)ccc3c2)CC1", "growth": "12.5%"}, {"smiles": "COc1ccc2c(c1)CC[C@H](O)/C2=C/c1cc(OC)c(OC)c(OC)c1", "growth": "-20.2% (active)"}]}]}
